Data published in PubChem BioAssay.
Where “and” joins values, the source holds several entries; their conditions need not be identical. Equal values may be shown once. Calls of active or inactive are those of the source.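 The calls were made as follows, unless noted: active = mean z-score across replicates of 1.96 or higher in either the MELAS or the Rieske mutant cell line; inactive = the rest.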

Columns and labels:
[1] = stimulators of nuclear beta-catenin in C2C12, primary screen, imaging, WNT3A-conditioned medium, mouse C2C12, NPC library (AID 1117326; in the data active = nuclear beta-catenin stimulation mostly above about 4.2%, no sharp cut-off; inactive = mostly below about 10%); conditions: stronger effect = higher value
[2] = stimulators of insulin release from INS-1E, primary screen, cell-based, 5 mM glucose, NPC library (AID 1117329;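 active = compound raises insulin release from rat beta cells at 5 mM glucose, no numeric limit stated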); conditions: rat INS-1E insulin secretion, at 10 µM, stronger effect = higher value
[3] = growth inhibition of GSK3B-pretreated HCT116 cells – cell-based, CellTiter-Glo, 0.2 to 20 µM (AID 1117336;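 active = compounds lowering colon cancer cell viability after pretreatment blocking the GSK3B kinase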); conditions: HCT116 viability after GSK3B inhibitor, at 20 µM, stronger effect = higher value
[4] = inhibition of endothelial tube formation, primary screen, imaging, VEGF stimulated, CD31 staining, tube area, NPC library (AID 1117340;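 active = compound that reduces growth-factor-driven endothelial tube area in a mixed cell culture, no cutoff stated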); conditions: VEGF-stimulated ADSC/ECFC co-culture, at 10 µM, stronger effect = higher value
[5] = glucagon-like peptide 1 release enhancers, primary assay, NCI-H716 cell line, NPC library (AID 1117341;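 active = compound raises GLP1 secretion from the human gut endocrine cells, with no numeric limit stated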); conditions: NCI-H716 cells, at 10 µM, stronger effect = higher value
[6] = HCT116 colon cancer cell growth inhibition, primary screen, CellTiter-Glo luminescence, NPC library (AID 1117342;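 active = compounds that lower survival of HCT116 colon cancer cells in the luminescence readout, no numeric limit stated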); conditions: at 20 µM (top of the series)
[7] = CellTiter-Glo luminescent readout of SW480 viability loss, NPC library primary (AID 1117343;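 active = compounds that lower viability of the colon cancer cells in the luminescence readout, with no numeric limit stated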); conditions: CellTiter-Glo luminescence; at 20 µM (top of the series)
[8] = decreased DLD-1 cellular survival, CellTiter-Glo luminescent readout, NPC compound collection, primary HTS (AID 1117346;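 active = compounds that lower survival of DLD-1 colon cancer cells in the luminescence readout, no cutoff given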); conditions: DLD-1 viability, CellTiter-Glo luminescence; at 20 µM (top of the series)
[9] = molecular target: 6-phosphogluconate dehydrogenase, decarboxylating (Homo sapiens) (UniProt P52209); assay: 6PGD enzyme inhibitors, primary screen, biochemical, human, recombinant enzyme, NADPH absorbance (AID 1159550;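 active = at least 20% inhibition of 6-phosphogluconate dehydrogenase activity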); conditions: recombinant 6PGD, NADPH absorbance 341 nm; at 10 µM; stronger effect = higher value
6-phosphogluconate dehydrogenase, decarboxylating (Homo sapiens), sequence (P52209 whole entry, looked up): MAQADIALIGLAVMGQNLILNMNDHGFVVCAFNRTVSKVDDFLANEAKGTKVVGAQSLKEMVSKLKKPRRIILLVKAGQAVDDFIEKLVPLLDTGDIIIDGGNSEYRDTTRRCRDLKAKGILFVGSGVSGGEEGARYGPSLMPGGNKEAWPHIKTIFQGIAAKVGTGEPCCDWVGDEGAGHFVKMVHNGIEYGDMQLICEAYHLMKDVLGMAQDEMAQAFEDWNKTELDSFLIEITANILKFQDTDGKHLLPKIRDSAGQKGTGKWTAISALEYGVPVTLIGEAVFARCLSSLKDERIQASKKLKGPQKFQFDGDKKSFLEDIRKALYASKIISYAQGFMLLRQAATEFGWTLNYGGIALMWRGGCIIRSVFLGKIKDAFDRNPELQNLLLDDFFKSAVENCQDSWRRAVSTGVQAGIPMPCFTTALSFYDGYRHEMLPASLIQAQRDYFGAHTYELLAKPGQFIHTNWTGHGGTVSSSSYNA

[10] = differential killing of epithelial or mesenchymal cells, primary screen, imaging, PC-3E GFP, TEM4-18 mCherry, co-culture (AID 1345086;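 active = compounds killing one labelled cell type while sparing the other, by normalised counts and ratio limits, not self-fluorescent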;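 as to all read-outs here: cells exposed to compound for 72 h before imaging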;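 as to red/green cell ratio (normalised): normalised mesenchymal count divided by normalised epithelial count so high means epithelial killing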); conditions: imaging cell counts, at 1 µM; for red/green cell ratio (normalised): actives lie on both sides, counts scaled to control wells, 1 = unselective
[11] = survival rescue of mitochondrial mutant cells in low glucose, primary screen, MELAS cybrids, Rieske KO mouse fibroblasts, CellTiter-Glo (AID 1508586);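 also: z relative to plate mean and SD of compound and empty wells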
[12] = molecular target: NAD(+) hydrolase SARM1 (Homo sapiens) (UniProt Q6SZW1); assay: SARM1 TIR NADase inhibitors, cell lysate, NAD-Glo luminescence (AID 1508614;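 active = compound whose remaining NAD level is above about 45 nM, limit read from the data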;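 also: higher remaining NAD means stronger inhibition of SARM1 NADase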); conditions: SAM-TIR HEK293T lysate NADase, at 1 µM, stronger effect = higher value
NAD(+) hydrolase SARM1 (Homo sapiens), sequence (Q6SZW1 whole entry, looked up, the tested form may be a part): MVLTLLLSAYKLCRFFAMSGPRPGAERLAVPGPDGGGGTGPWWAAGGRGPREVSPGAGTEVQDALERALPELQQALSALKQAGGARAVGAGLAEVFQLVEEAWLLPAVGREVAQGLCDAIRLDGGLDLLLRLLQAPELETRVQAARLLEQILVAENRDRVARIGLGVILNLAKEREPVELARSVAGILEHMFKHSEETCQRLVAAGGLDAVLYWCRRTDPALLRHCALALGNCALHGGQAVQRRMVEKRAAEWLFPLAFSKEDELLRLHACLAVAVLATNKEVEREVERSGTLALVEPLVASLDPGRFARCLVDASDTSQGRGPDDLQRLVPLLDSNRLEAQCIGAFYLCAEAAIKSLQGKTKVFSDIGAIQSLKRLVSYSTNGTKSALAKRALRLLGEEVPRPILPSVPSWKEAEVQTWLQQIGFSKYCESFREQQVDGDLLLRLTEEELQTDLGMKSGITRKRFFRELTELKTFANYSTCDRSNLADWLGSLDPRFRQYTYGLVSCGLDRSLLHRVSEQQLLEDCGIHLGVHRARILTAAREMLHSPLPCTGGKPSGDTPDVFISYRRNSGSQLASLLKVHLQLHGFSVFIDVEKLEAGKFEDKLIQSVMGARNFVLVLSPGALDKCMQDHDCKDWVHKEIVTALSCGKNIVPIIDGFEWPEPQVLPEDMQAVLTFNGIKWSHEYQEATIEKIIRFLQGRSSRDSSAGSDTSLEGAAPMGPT

[13] = molecular target: Mitogen-activated protein kinase 7 (Homo sapiens) (UniProt Q13164); assay: ERK5 transactivation activators in reporter cells, primary screen, cell-based, HTS (AID 1508626;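 active = luciferase signal above three times the same-plate solvent-only control wells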;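 also: luciferase driven by Gal4-ERK5 fusion binding five Gal4 sites before minimal TATA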); conditions: HeLa Gal4-ERK5 transactivation, 18 h, at 5 µM, stronger effect = higher value
Mitogen-activated protein kinase 7 (Homo sapiens), sequence (Q13164 whole entry, looked up, the tested form may be a part): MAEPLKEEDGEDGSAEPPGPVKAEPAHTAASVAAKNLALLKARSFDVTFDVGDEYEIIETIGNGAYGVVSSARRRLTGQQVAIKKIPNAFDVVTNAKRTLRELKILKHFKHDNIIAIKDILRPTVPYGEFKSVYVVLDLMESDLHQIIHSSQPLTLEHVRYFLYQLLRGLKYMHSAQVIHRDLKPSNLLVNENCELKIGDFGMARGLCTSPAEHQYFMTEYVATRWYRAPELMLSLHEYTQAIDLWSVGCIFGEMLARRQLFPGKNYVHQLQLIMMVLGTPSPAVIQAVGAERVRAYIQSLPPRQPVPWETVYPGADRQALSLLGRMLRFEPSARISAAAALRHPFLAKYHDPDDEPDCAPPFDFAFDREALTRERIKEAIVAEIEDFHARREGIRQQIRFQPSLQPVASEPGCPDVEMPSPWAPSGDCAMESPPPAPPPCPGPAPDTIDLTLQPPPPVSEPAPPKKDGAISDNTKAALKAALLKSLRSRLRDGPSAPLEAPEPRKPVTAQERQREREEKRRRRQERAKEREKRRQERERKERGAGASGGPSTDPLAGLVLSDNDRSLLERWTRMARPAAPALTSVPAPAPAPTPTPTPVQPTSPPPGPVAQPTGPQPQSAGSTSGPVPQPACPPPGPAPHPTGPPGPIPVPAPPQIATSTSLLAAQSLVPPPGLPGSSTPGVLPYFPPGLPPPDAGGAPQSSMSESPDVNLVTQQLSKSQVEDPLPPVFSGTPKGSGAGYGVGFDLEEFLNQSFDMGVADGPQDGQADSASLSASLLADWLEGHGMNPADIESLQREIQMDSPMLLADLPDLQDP

[14] = system: Hepatitis C virus NS3 helicase; assay: HCV NS3 helicase inhibitors, primary screen, biochemical, fluorescence polarization, NIH Clinical Collection (AID 743270; call rule not given here); conditions: NS3 helicase binding to Cy5-dT15 DNA, stronger effect = higher value, concentration not given here
[15] = molecular target: Single-stranded DNA-binding protein (Escherichia coli (strain K12)) (UniProt P0AGE0); assay: E. coli SSB displacement from DNA, counter-screen for HCV NS3 helicase inhibitor project, biochemical, fluorescence polarization, NIH Clinical Collection (AID 743271; in the data active = inhibition above about 28%); conditions: stronger effect = higher value, concentration not given here
[16] = fluorescence interference in NS3h assay format, artefact control for HCV NS3 helicase inhibitor project, biochemical, NIH Clinical Collection (AID 743272; call rule not given here;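 also: HCV NS3 helicase with a Cy5 labelled single stranded DNA probe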); conditions: fluorescence interference counterscreen, stronger effect = lower value
F380Y = assay: modulators of BK channel variants, profiling panel, selectivity assay, cell-based, U2OS BacMam, thallium flux, beta subunits (AID 1259406;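 active = thallium flux through the channel raised or lowered by more than 3 SD from vehicle-only wells, actives on both sides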;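 also: initial slope of Thallos dye fluorescence rise after thallium is added; log ratio against the mean of 0.3% DMSO vehicle wells on the same plate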); conditions: at 30 µM
F380Y/beta2Delta = assay: as above; conditions: at 30 µM
[17] = molecular target: Calcium-activated potassium channel subunit alpha-1 (Homo sapiens) + Leucine-rich repeat-containing protein 26 (Homo sapiens) (UniProt Q12791+Q2I0M4); assay: as above; conditions: F380Y/Slo1WT/gamma1, at 30 µM
Calcium-activated potassium channel subunit alpha-1 (Homo sapiens) + Leucine-rich repeat-containing protein 26 (Homo sapiens), sequence (Q2I0M4 whole entry, looked up, one chain of several): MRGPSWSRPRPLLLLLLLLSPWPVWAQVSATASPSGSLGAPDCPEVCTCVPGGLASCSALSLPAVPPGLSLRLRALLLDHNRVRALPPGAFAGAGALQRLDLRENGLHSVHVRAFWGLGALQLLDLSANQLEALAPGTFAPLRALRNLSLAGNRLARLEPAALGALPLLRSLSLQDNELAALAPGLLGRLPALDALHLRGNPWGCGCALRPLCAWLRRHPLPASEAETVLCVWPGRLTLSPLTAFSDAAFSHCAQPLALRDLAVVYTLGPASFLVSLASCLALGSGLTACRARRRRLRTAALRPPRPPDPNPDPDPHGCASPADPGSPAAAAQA

[18] = measured here: epithelial PC-3E GFP cell survival
[19] = measured here: mesenchymal TEM4-18 mCherry cell survival
[20] = MELAS cybrid survival, CellTiter-Glo 48 h, stronger effect = higher value
[21] = Rieske KO mouse fibroblast survival, CellTiter-Glo 72 h

CCOC(=O)C1=C(COCCN)NC(C)=C(C(=O)OC)C1c1ccccc1Cl (stereo not drawn)
active: nuclear beta-catenin stimulation ([1]; at 10 µM) 87.9% | viability decrease [3] 99.2% | tube area decrease [4] 87.8% | inhibition of viability [6] 99.3% | viability decrease (inhibition) [7] 102% | viability decrease (inhibition) [8] 92%
0.139 and -0.0453 and -0.413: z-score [11, 21]
inactive: insulin secretion stimulation [2] 11.6% | GLP1 secretion stimulation [5] 0.5% | inhibition [9] 3.33% | red/green cell ratio (normalised) [10] 0.9 | z-score [11, 20] -0.269 and 0.142 and -0.356 | remaining NAD [12] 10 nM | luciferase signal [13] 104 AU
1.13: normalised cell number [10, 19]
10%: nuclear beta-catenin stimulation ([1]; stimulation, at 2 µM)
1.26: normalised cell number [10, 18]

NC(N)=NC(=O)c1nc(Cl)c(N)nc1N
0.245 and 0.664 and 0.681: z-score [11, 21]
-2%: nuclear beta-catenin stimulation ([1]; stimulation, at 2 µM)
inactive: inhibition [14] 6.73% | inhibition [15] 13.8% | fluorescence ratio [16] 0.9 | nuclear beta-catenin stimulation ([1]; at 10 µM) 0.7% | insulin secretion stimulation [2] 4.35% | viability decrease [3] 3.2% | tube area decrease [4] 1.1% | GLP1 secretion stimulation [5] 2% | inhibition of viability [6] 3% | viability decrease (inhibition) [7] 1.8% | viability decrease (inhibition) [8] -11.5% | inhibition [9] 7.13% | red/green cell ratio (normalised) [10] 0.85 | z-score [11, 20] -0.14 and -0.352 and 0.738 | remaining NAD [12] 10 nM | luciferase signal [13] 44 AU | log fold change Tl+ flux (F380Y) -0.00821 | log fold change Tl+ flux (F380Y/beta2Delta) -0.0347 | log fold change Tl+ flux [17] 0.0238
1.1: normalised cell number [10, 19]
1.29: normalised cell number [10, 18]

CCCN1C[C@H](CSC)C[C@@H]2c3cccc4[nH]cc(c34)C[C@H]21
1.25: normalised cell number [10, 19]
-1.1%: nuclear beta-catenin stimulation ([1]; stimulation, at 2 µM)
inactive: inhibition [14] 1.53% | inhibition [15] 10.6% | fluorescence ratio [16] 1 | nuclear beta-catenin stimulation ([1]; at 10 µM) 0.2% | insulin secretion stimulation [2] 3.5% | viability decrease [3] 20.2% | tube area decrease [4] -5.3% | GLP1 secretion stimulation [5] 5.1% | inhibition of viability [6] 45.7% | viability decrease (inhibition) [7] -2.1% | viability decrease (inhibition) [8] 7.8% | inhibition [9] 0.728% | red/green cell ratio (normalised) [10] 1.38 | z-score [11, 20] 0.448 and 0.276 | remaining NAD [12] 10 nM | luciferase signal [13] 40 AU | log fold change Tl+ flux (F380Y) -0.0179 | log fold change Tl+ flux (F380Y/beta2Delta) 0.0229 | log fold change Tl+ flux [17] -0.0185
0.91: normalised cell number [10, 18]
-0.203 and -0.419: z-score [11, 21]
